Results on four compounds are retold here after PubChem BioAssay (EPA / NIEHS).

For assay [1], the target named is Paired box protein Pax-6 (Homo sapiens) (UniProt P26367). Put plainly: ATG_Pax6_CIS: Attagene CIS-FACTORIAL HepG2 Assay for human Paired Box 6 (PAX6) (AID 2282956). Conditions: HepG2 CIS-FACTORIAL PAX6 reporter transcription, RNA readout; actives raise or lower the signal. In a few lines: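 HepG2 cells transiently transfected with cis-promoter-driven multiplexed reporter units sensing endogenous transcription factor activity; 24 h chemical exposure. Reporter mRNA quantified by RT-PCR, 6-FAM labelling, HpaI digestion and capillary electrophoresis; bidirectional fit versus DMSO baseline.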

The nature of assay [2]: ATG_PXRE_CIS: Attagene CIS-FACTORIAL HepG2 Assay for human Pregnane X Receptor Element (PXRE) (AID 2282957). Conditions: HepG2 Attagene CIS-FACTORIAL PXRE reporter, mRNA; actives raise or lower the signal. In a few lines:
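Transfect HepG2 with MRTUs (cis promoter elements); dose chemical, incubate 24 h; isolate RNA, RT with oligo(dT), PCR, 6-FAM label, HpaI cut, CE. Gain/loss fit vs DMSO.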

A short description of assay [3]: ATG_PPRE_CIS: Attagene CIS-FACTORIAL HepG2 Assay for human Peroxisome Proliferator-activated Response Element (PPRE) (AID 2282958). Conditions: HepG2 PPRE cis-element reporter, Attagene transcription factor profiling; actives raise or lower the signal. A digest of the protocol:
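In this cell-based multiplex, a PPRE cis element drives a reporter sequence in transiently transfected HepG2 cells. Following 24 h treatment, labeled cDNA amplicons are sized and quantified by capillary electrophoresis, with DMSO defining baseline.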

A short description of assay [4]: ATG_RORE_CIS: Attagene CIS-FACTORIAL HepG2 Assay for human RAR-related Orphan Receptor Element (RORE) (AID 2282959). Conditions: HepG2 Attagene cis-factorial RORE reporter, mRNA; actives raise or lower the signal. In a few lines: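 Endogenous factor activity at a cis response element is read as reporter transcript levels in HepG2 cells, 24 h post-dose. Transcripts are quantified by RT-PCR with capillary electrophoresis, and data fitted in both directions against DMSO.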

Assay [5] can be described thus: ATG_Sox_CIS: Attagene CIS-FACTORIAL HepG2 Assay for human SRY-box transcription factor (SOX) (AID 2282960). As to conditions: HepG2 Attagene cis-factorial SOX reporter, mRNA; actives raise or lower the signal. A digest of the protocol:
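Measures mRNA induction of a SOX1-associated reporter in HepG2 after 24 h dosing. Fluorescently labelled RT-PCR fragments are separated by capillary electrophoresis, and gain or loss relative to DMSO control is fitted.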

In assay [6] the target is Transcription factor Sp1 (Homo sapiens) (UniProt P08047). The experiment in a line: ATG_Sp1_CIS: Attagene CIS-FACTORIAL HepG2 Assay for human Specificity Protein 1 (Sp1) (AID 2282961). As to conditions: HepG2 Sp1 cis-reporter transcription, actives raise or lower the signal. In a few lines: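 Cells: HepG2, transiently transfected with cis-regulated multiplexed reporters. Exposure: 24 h. Detection: reporter transcripts amplified, fluorescently labeled, restriction-digested and sized by capillary electrophoresis. Analysis: bidirectional fit relative to DMSO.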

Assay [7] is described as follows: ATG_SREBP_CIS: Attagene CIS-FACTORIAL HepG2 Assay for human Sterol Regulatory Element Binding (SREBP) (AID 2282962). Conditions: HepG2 Attagene cis-factorial SREBP reporter, mRNA; actives raise or lower the signal. A digest of the protocol:
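HepG2 cells transiently transfected with multiplexed cis-promoter reporter units sensing endogenous transcription factors; reporter mRNA measured 24 h after dosing by RT-PCR, 6-FAM labeling, HpaI digestion and capillary electrophoresis. Bidirectional fit versus DMSO.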

The target of assay [8] is Signal transducer and activator of transcription 3 (Homo sapiens) (UniProt P40763). Put plainly: ATG_STAT3_CIS: Attagene CIS-FACTORIAL HepG2 Assay for human Signal Transducer and Activator of Transcription 3 (STAT3) (AID 2282963). Conditions: HepG2, Attagene cis-factorial STAT3 reporter transcription; actives raise or lower the signal. A digest of the protocol: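 After a 24 h compound incubation, total RNA from MRTU-transfected HepG2 cells was converted to cDNA and reporter sequences PCR-amplified, labelled and profiled by capillary electrophoresis. Gain and loss of signal were referenced to DMSO.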

Assay [9] can be described thus: ATG_TA_CIS: Attagene CIS-FACTORIAL HepG2 Assay for human TA Basal Promoter (AID 2282964). As to conditions: HepG2 Attagene CIS-factorial TA basal promoter reporter; actives raise or lower the signal. A digest of the protocol: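 Steps: transfect HepG2 with MRTUs; dose 24 h; isolate RNA, DNase-treat, reverse-transcribe; PCR and FAM-label reporter cDNA; digest with HpaI 2h at 37 C; run capillary electrophoresis. Activity fitted both directions against DMSO.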

The nature of assay [10]: ATG_TCF_b_cat_CIS: Attagene CIS-FACTORIAL HepG2 Assay for human T-Cell-Factor with beta-catenin (TCF/b-cat) (AID 2282965). As to conditions: HepG2 TCF/beta-catenin cis-reporter transcription, actives raise or lower the signal. A digest of the protocol: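 Measured: reporter mRNA in HepG2 transiently transfected with cis-promoter reporter units, 24 h after chemical addition. Fitting was bidirectional, DMSO as negative control.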

Assay [11] is described as follows: ATG_TAL_CIS: Attagene CIS-FACTORIAL HepG2 Assay for human TAL Basal Promoter (AID 2282966).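 Also: background control endpoint measuring basal TAL promoter reporter mRNA not a specific factor.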 Conditions: HepG2 Attagene cis-factorial TAL promoter reporter; actives raise or lower the signal. A digest of the protocol:
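Fluorescence of labelled reporter cDNA fragments, resolved by capillary electrophoresis, gave the readout. Human HepG2 liver cells carried transiently transfected cis-element reporter units and were treated for 24 hours; activity was fitted bidirectionally against DMSO.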

A short description of assay [12]: ATG_TGFb_CIS: Attagene CIS-FACTORIAL HepG2 Assay for human Transforming Growth Factor (TGF) (AID 2282967). Conditions: HepG2 Attagene CIS TGFb reporter, mRNA transcription; actives raise or lower the signal. A digest of the protocol: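 Cells were dosed for 24 hours, after which total RNA was reverse-transcribed and reporter sequences amplified, labeled and sized by capillary electrophoresis. Activity was fitted in both directions against DMSO.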

The nature of assay [13]: ATG_VDRE_CIS: Attagene CIS-FACTORIAL HepG2 Assay for human Vitamin D Receptor Element (VDRE) (AID 2282968). As to conditions: HepG2 VDRE cis-reporter transcription, actives raise or lower the signal. A digest of the protocol:
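In transiently transfected HepG2 liver cells, gain or loss of reporter mRNA after 24 h exposure is scored relative to DMSO, using fluorescence detection by capillary electrophoresis of RT-PCR products.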

In assay [14] the target is Steroid hormone receptor ERR1 (Homo sapiens) (UniProt P11474). Put plainly: ATG_ERRa_TRANS: Attagene TRANS-FACTORIAL HepG2 Assay for human Estrogen-Related Receptor alpha (ERRa) (AID 2282971; active = hit-call score of the fitted dose curve at least 0.9, where 1 is the maximum). Conditions: HepG2 Attagene TRANS reporter, ERRa transactivation. In a few lines:
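Reporter transcript induction was quantified by RT-PCR and capillary electrophoresis of FAM-labelled, HpaI-cut products after 24 h treatment of HepG2 cells carrying transiently transfected GAL4-UAS reporter units and an exogenous ERRa-Gal4 fusion; activity scored as increase over DMSO.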

The nature of assay [15]: ATG_M_19_TRANS: Attagene TRANS-FACTORIAL HepG2 Assay for M19 Transcription Factor (Internal Marker) (AID 2282974; active = hit-call score of the fitted dose curve at least 0.9, where 1 is the maximum). Conditions: HepG2 Attagene TRANS-FACTORIAL M19 internal marker reporter. A digest of the protocol:
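Reporter mRNA induction was measured in transfected HepG2 cells 24 h after dosing. Endpoint fitted upward relative to DMSO and serves as a background control within the multiplexed TRANS panel.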

Assay [16] can be described thus: ATG_GAL4_TRANS: Attagene TRANS-FACTORIAL HepG2 Assay for GAL4 (Internal Marker) (AID 2282976; active = hit-call score of the fitted dose curve at least 0.9, where 1 is the maximum). As to conditions: HepG2 Attagene TRANS GAL4 internal marker reporter. In a few lines:
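First, HepG2 cells were transfected with reporter units under GAL4-UAS control. Next, they were treated with chemical for 24 h. Finally, RNA was reverse-transcribed, PCR-amplified, FAM-labelled and resolved by capillary electrophoresis, with induction scored against DMSO.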

Assay [17] has as its target Glucocorticoid receptor (Homo sapiens) (UniProt P04150). The experiment in a line: ATG_GR_TRANS: Attagene TRANS-FACTORIAL HepG2 Assay for human Glucocorticoid Receptor (GR) (AID 2282978; active = hit-call score of the fitted dose curve at least 0.9, where 1 is the maximum;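 also: activators score as hits since higher reporter transcript over DMSO is fitted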). Conditions: HepG2 Attagene TRANS GR reporter, mRNA transcription. In a few lines:
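Reporter transcript levels, detected by fluorescence after RT-PCR and capillary electrophoresis, served as the endpoint. HepG2 cells bearing transfected GAL4-UAS reporters responsive to NR-GAL4 chimeras were incubated with compound 24 h; DMSO defined baseline.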

Assay [18] has as its target X-box-binding protein 1 (Homo sapiens) (UniProt P17861). The experiment in a line: ATG_Xbp1_CIS: Attagene CIS-FACTORIAL HepG2 Assay for human X-box Binding Protein 1 (XBP1) (AID 2282972). As to conditions: HepG2 XBP1 cis-element reporter, Attagene multiplex; actives raise or lower the signal. In a few lines: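 HepG2 cells transiently transfected with multiple cis-element reporter units report endogenous TF activity; 24 h exposure, then reporter mRNA measured by RT-PCR, 6-FAM labelling, HpaI digestion and capillary electrophoresis. Bidirectional fitting versus DMSO.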

In assay [19] the target is Nuclear receptor subfamily 1 group I member 3 (Homo sapiens) (UniProt Q14994). Put plainly: ATG_CAR_TRANS: Attagene TRANS-FACTORIAL HepG2 Assay for human Constitutive Androstane Receptor (CAR) (AID 2282969; active = hit-call score of the fitted dose curve at least 0.9, where 1 is the maximum;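 also: activators raise reporter mRNA above DMSO so AC50 marks induction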). As to conditions: HepG2 Attagene TRANS-FACTORIAL CAR reporter. In a few lines:
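Readout is reporter mRNA induction, quantified by fluorescent primer extension and capillary electrophoresis after RT-PCR. Cells were HepG2 transiently carrying chimeric NR-Gal4 constructs with GAL4-UAS reporters, treated for 24 h; activity scored upward from DMSO.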

Inconclusive results are not listed. The source made the active and inactive calls. The calls were made as follows, unless noted: active = hit-call score of the fitted dose curve at least 0.9, where 1 is the maximum; inactive = score below 0.9.

Sequence of Paired box protein Pax-6 (Homo sapiens) (P26367 whole entry, looked up): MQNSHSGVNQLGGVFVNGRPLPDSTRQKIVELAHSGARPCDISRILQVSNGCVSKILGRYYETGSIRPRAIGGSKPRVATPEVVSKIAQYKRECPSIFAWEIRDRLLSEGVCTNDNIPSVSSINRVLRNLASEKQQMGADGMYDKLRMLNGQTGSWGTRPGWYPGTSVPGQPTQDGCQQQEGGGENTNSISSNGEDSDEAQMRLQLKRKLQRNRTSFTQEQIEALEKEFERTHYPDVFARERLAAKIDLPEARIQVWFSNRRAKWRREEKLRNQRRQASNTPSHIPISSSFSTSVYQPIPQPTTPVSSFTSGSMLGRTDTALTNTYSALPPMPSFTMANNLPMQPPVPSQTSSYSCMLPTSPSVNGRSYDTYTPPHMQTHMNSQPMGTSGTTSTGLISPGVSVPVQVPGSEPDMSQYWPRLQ
Sequence of Transcription factor Sp1 (Homo sapiens) (P08047 whole entry, looked up): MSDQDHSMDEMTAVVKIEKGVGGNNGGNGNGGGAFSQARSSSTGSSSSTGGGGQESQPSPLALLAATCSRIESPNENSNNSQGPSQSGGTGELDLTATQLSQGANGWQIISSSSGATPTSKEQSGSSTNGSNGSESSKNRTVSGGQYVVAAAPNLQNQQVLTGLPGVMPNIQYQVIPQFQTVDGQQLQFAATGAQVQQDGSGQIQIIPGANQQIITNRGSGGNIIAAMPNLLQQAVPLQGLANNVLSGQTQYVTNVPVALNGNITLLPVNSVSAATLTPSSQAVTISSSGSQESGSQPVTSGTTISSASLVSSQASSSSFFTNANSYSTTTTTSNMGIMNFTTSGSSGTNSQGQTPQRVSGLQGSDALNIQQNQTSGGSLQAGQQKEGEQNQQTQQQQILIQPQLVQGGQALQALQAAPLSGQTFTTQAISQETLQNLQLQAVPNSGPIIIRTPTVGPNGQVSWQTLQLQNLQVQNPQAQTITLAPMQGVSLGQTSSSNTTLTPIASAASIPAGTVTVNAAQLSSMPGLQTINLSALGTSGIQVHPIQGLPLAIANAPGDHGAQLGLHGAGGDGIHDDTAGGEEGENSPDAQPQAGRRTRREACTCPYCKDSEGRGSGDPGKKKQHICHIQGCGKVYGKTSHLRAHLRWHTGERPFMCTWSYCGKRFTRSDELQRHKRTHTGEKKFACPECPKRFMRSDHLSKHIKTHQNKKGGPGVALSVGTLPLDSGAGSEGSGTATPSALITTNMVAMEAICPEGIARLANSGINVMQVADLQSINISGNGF
Sequence of Signal transducer and activator of transcription 3 (Homo sapiens) (P40763 whole entry, looked up): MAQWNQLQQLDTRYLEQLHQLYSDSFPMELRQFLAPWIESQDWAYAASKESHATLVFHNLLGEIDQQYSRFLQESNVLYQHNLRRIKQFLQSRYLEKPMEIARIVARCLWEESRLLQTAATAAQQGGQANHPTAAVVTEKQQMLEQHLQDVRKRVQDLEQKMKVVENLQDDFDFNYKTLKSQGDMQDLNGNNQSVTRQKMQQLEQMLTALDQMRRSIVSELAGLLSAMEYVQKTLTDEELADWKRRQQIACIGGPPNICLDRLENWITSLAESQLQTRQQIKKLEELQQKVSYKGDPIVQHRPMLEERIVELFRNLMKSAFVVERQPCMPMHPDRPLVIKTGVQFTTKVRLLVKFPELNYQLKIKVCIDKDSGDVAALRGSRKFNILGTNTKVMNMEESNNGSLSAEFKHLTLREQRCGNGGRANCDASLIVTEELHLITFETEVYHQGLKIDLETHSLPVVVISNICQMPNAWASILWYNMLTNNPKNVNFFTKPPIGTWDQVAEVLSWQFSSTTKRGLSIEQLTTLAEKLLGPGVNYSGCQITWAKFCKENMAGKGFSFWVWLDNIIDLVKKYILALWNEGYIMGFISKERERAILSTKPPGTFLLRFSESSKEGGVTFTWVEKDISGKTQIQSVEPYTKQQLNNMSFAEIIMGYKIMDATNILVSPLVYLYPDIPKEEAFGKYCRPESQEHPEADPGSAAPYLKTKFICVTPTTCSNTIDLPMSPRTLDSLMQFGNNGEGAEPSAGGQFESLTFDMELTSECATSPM
Sequence of X-box-binding protein 1 (Homo sapiens) (P17861 whole entry, looked up): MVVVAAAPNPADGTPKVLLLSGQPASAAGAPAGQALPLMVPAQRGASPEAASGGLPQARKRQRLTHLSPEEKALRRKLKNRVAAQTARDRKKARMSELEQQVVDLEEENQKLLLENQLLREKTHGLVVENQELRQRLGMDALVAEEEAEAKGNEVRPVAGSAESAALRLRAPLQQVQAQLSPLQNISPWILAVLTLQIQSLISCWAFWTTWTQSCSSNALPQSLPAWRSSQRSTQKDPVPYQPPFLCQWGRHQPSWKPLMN
Sequence of Nuclear receptor subfamily 1 group I member 3 (Homo sapiens) (Q14994 whole entry, looked up, the tested form may be a part): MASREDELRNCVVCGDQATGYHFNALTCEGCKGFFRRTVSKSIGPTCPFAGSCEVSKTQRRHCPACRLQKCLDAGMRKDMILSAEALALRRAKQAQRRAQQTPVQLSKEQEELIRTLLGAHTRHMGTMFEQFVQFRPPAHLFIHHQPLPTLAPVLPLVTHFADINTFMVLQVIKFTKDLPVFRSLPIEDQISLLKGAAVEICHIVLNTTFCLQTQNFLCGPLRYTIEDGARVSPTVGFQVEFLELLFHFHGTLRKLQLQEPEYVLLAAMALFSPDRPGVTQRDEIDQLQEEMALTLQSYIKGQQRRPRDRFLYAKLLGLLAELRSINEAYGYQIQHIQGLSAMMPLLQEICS
Sequence of Steroid hormone receptor ERR1 (Homo sapiens) (P11474 whole entry, looked up, the tested form may be a part): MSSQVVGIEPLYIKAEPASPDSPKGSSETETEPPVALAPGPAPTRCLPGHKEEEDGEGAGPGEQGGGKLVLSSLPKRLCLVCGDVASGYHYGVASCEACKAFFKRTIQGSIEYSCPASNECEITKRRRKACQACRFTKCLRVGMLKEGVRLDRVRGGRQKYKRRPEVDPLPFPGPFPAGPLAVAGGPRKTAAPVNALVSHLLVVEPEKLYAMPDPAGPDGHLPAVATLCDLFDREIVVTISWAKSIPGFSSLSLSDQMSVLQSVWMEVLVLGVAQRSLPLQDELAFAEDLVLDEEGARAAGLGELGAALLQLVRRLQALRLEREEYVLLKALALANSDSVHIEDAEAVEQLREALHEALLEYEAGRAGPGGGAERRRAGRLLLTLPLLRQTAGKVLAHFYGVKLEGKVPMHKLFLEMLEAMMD
Sequence of Glucocorticoid receptor (Homo sapiens) (P04150 whole entry, looked up, the tested form may be a part): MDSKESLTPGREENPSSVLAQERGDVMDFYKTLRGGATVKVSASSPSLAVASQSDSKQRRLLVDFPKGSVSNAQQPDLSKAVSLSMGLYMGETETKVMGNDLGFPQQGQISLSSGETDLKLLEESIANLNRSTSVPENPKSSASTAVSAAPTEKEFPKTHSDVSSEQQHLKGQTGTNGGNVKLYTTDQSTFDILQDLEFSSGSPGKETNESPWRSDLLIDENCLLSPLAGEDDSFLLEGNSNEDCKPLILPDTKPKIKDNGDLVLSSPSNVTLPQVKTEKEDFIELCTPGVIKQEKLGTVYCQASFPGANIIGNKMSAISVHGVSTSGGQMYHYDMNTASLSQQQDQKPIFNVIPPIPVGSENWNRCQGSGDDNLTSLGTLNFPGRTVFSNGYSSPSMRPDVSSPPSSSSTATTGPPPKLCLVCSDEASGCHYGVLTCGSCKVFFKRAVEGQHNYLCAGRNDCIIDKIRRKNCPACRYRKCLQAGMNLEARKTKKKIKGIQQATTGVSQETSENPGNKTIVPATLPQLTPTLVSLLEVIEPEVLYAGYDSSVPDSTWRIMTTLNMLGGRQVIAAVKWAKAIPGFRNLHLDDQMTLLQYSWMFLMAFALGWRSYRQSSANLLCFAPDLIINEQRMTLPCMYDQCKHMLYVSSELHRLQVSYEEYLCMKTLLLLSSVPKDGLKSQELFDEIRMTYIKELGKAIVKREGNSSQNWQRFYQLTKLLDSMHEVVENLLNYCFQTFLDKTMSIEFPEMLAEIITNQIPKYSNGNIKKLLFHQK

For `CC/C(=C\C(=N/O)C(N)=O)C(C)[N+](=O)[O-]` (stereo unspecified), the outcome in assay [1], in assay [2], in assay [3], in [4], in assay [5] and in [6] was inactive. In addition, the compound was classed as inactive in assay [7], in [8], in assay [9], in [11], in assay [12] and in assay [13]. Further, the result in assay [14], in assay [15], in assay [16] and in [17] was inactive. Besides, in assay [10], the AC50 was 100 µM (active).

As to `C1N2CN3CN1CN(C2)C3`, the compound was called inactive in [1], in assay [2], in [3], in assay [4], in assay [5] and in [6]. Besides, the call in assay [7], in assay [8], in [9], in assay [10], in assay [11] and in assay [12] was inactive. The compound was called inactive in assay [13], in assay [15] and in [16].

As to `O=C1OC(=O)C2C3C=CC(C3)C12` (stereo unspecified), the compound was called inactive in [1], in [2], in assay [3], in assay [4], in assay [5] and in assay [6]. Further, the outcome in assay [7], in assay [8], in [9], in assay [10], in [11] and in assay [12] was inactive. For the same compound, the compound was called inactive in [13], in assay [18] and in assay [15].

In the case of `CCNc1ccccc1`, the result in assay [1], in assay [3], in [4], in assay [6], in [7] and in [8] was inactive. The outcome in assay [9], in [10], in assay [11], in assay [12], in assay [13] and in assay [19] was inactive. In addition, the outcome in [16] was inactive. For the same compound, the AC50 in [2] is 35.5 µM (active).

As a reminder, the AC50 is the concentration at which the activity in the assay is half-maximal.
